Assay results as given in paper PMC10726135, “HNF4α isoforms regulate the circadian balance between carbohydrate and lipid metabolism in the liver”.
Over roughly 18,000 sequences, “log2 normalized intensity” has its median near 0.39; the highest 2% begin near 6.6. This excerpt belongs to a sample that is enriched for the highest values.

Target: T1, HNF4alpha2 (COS-7 nuclear extract) (Homo sapiens, UniProt P41235 1-474)
T1 sequence: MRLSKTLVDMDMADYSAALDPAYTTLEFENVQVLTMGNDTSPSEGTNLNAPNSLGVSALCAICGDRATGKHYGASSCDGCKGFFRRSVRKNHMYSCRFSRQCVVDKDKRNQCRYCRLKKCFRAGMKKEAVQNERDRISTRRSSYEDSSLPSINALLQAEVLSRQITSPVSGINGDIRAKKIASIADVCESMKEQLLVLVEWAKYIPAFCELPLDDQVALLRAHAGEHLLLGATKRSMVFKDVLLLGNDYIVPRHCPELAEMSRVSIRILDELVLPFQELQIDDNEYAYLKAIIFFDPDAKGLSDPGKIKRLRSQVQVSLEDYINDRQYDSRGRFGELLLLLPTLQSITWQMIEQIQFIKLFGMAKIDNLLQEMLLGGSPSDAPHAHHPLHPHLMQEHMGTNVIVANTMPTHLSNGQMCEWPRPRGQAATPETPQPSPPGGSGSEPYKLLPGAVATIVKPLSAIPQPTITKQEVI
Experiment: protein-binding microarray; COS-7 nuclear extract on double-stranded Agilent 4x180k PBM; binding buffer, salt, pH and temperature not given in the material; high values mean tight binding
Conditions: chain copies: 2; label: 3' end of strand 1 on the slide; dsDNA, one strand shown
Method in brief: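 Nuclear extracts came from COS-7 cells transiently transfected by CaPO4 with a human HNF4α isoform expression vector. They were applied to a custom Agilent SurePrint G3 4x180k array of ~60-nt oligonucleotides, made double-stranded, with ~44,000 test sequences spotted in quadruplicate. Bound HNF4α was imaged at 2-µm resolution on an Agilent G2565CA scanner. Binding signal was taken as background-corrected, normalized gProcessedSignal from Agilent software.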

Sequence	binding signal [log2 normalized intensity]
TCCCTTTAGTGGAGTATAGGAACATGAACTGCCTAGGGAGATTAGAGTATCGGTCGA	1.96
GTTAGGAAACACTCTGTTTGTAAAGTCTACGCCTAGGGAGATTAGAGTATCGGTCGA	0.577
TACTCATGTGGTCCTAAGACTAACCTTTGAGCCTAGGGAGATTAGAGTATCGGTCGA	6.33
AAAGGGGAAAAGGTCAAATACCAAAATGTGGCCTAGGGAGATTAGAGTATCGGTCGA	1.8
AGGGCCCTTCACTATTTTCAAAGGTCAACAGCCTAGGGAGATTAGAGTATCGGTCGA	3.49
CTTTGGAACCTGCCCTCTGTCCCATGGTGTGCCTAGGGAGATTAGAGTATCGGTCGA	2.48
GGGGCAGGTAAGTACCAATATTTGTTAAGTGCCTAGGGAGATTAGAGTATCGGTCGA	1.08
GAGTACTTGGACTTTAACCTTTAGATTACTGCCTAGGGAGATTAGAGTATCGGTCGA	7.31
ACGTCTGTTAACCAAGATACTGGGTCAGAGGCCTAGGGAGATTAGAGTATCGGTCGA	1.11
ACAAAAACTGTTTCTATGTGACCTTCACCCGCCTAGGGAGATTAGAGTATCGGTCGA	5.26
TGCCCTTTGCCCTCACTGGTAGAAGGCAGCGCCTAGGGAGATTAGAGTATCGGTCGA	4.58
CCTTTTTTGAAGGTTAAAGTCCATTTTTGAGCCTAGGGAGATTAGAGTATCGGTCGA	6.53
GACCAGTCTGCCTGACTCCAGAGTCCAAACGCCTAGGGAGATTAGAGTATCGGTCGA	2.77
CAATCCCATGACCTTTGTACTAATGATTTGGCCTAGGGAGATTAGAGTATCGGTCGA	5.84
TGGACTTTGCACTAAAAGCCATGAGAAGGTGCCTAGGGAGATTAGAGTATCGGTCGA	4.84
AGTCTGATTCTAGGGCCCATGCCCTTAGCCGCCTAGGGAGATTAGAGTATCGGTCGA	0.883
CCACTCTCATGGTCAATATTTTCTTTGTGCGCCTAGGGAGATTAGAGTATCGGTCGA	1.63
GATACAACGGTTCAAAGGACAGACTTTGGAGCCTAGGGAGATTAGAGTATCGGTCGA	3.39
GGGTTTGTTTTTTGCCCTTTGTACCCACACGCCTAGGGAGATTAGAGTATCGGTCGA	7.67
TTAAAGGGCAGAAGAAGGGATTTAGATTAGGCCTAGGGAGATTAGAGTATCGGTCGA	-0.58
ATTCTCACCACTAGGAAACTGACCTTTGCTGCCTAGGGAGATTAGAGTATCGGTCGA	5.16
CCTAAGCCTTATTATCTGCTTTTATGACCTGCCTAGGGAGATTAGAGTATCGGTCGA	3.06
AGAGTGAGCAGCACTTTTGGAGTTTGACCTGCCTAGGGAGATTAGAGTATCGGTCGA	7.73

Sequence	binding signal [log2 normalized intensity]
TTGTGAGTCCAAAGGTCAGCCGGGGAAGGTGCCTAGGGAGATTAGAGTATCGGTCGA	6.71
GATGAGTGACCTTTGACCTCAGAGAGCCGGGCCTAGGGAGATTAGAGTATCGGTCGA	9.56
AGACCTTTGACATCACCTAACTTGTGGCTGGCCTAGGGAGATTAGAGTATCGGTCGA	0.674
TTAGAGAAAGGGTCAAAGGTTAAGCCATTGGCCTAGGGAGATTAGAGTATCGGTCGA	5.92
ACATTTTTATCCTTTTTTGAAGGTTAAAGTGCCTAGGGAGATTAGAGTATCGGTCGA	2.66
ACCCACCCACACCTCCCCTTTGTTTAACTTGCCTAGGGAGATTAGAGTATCGGTCGA	2.8
ACCTTTGCCCTTGACTTTTTGTGGGGGCAGGCCTAGGGAGATTAGAGTATCGGTCGA	2.38
TGTCTCCCTCTGCAGCAAAGTCCAGGCATAGCCTAGGGAGATTAGAGTATCGGTCGA	1.13
CTTGGGGTCAAAGTACATCCCCTAAAACATGCCTAGGGAGATTAGAGTATCGGTCGA	5.71
TGCCTCTTTTCTGCTTTTGGAATTTGACCTGCCTAGGGAGATTAGAGTATCGGTCGA	7.84
AATTCATCTCTAAGCTACTGAAAATGACCTGCCTAGGGAGATTAGAGTATCGGTCGA	3.39
CCCCCACACCATTAGAGAACATGTACTTTGGCCTAGGGAGATTAGAGTATCGGTCGA	3.32
TTGTATGTCCAAGGGTCACTCGACATTCATGCCTAGGGAGATTAGAGTATCGGTCGA	3.02
TCACAAAGGGCTGAGGTTAAAGTCCACATTGCCTAGGGAGATTAGAGTATCGGTCGA	7.04
TGACCTGGTACTATGACCTTTCACCTTTTAGCCTAGGGAGATTAGAGTATCGGTCGA	6.99
TTCCTGCATTAACATCAACATGGACTTTGAGCCTAGGGAGATTAGAGTATCGGTCGA	8.62
AGAAAACACAGAGATCTGATCAAAGGTCATGCCTAGGGAGATTAGAGTATCGGTCGA	5.9
ACCCTGAATGTGTGCTGGCCTGGTTCCTTCGCCTAGGGAGATTAGAGTATCGGTCGA	0.887
GGACAATCATTGTGCAACCTGGACATTGGCGCCTAGGGAGATTAGAGTATCGGTCGA	2.08
AGTACCTCTCAAAAATCTCACTCACCCTAAGCCTAGGGAGATTAGAGTATCGGTCGA	-0.279
GCAGAAATCAACTGCCCTCTGCCTTTCAGGGCCTAGGGAGATTAGAGTATCGGTCGA	-0.661
CTTCAAAGGAGTGGAGGAAGGAAGAAGTGTGCCTAGGGAGATTAGAGTATCGGTCGA	0.537
